Bioassay records from PubChem BioAssay.
An excerpt weighted towards active compounds, which were near 2.3% of everything screened.
H9c2 protect = modulators protecting cardiomyocytes from myocardial damage | protection from H2O2 cell death, % at 20 µM | H9c2 cardiomyocytes, H2O2 injury protection, ATPLite, 2 h | AID 588492 | actives 0.63% (n = 360,000);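 active = compounds giving at least 50% protection of heart cells from peroxide-induced death in the single-dose screen, raw or plate-pattern-corrected value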;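 also: 0% = DMSO wells with peroxide and 100% = DMSO wells without peroxide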
TAG inh = triacylglycerol accumulation inhibition; actives 0.66% (n = 230,000); AID 651582; inhibition, % at 12.5 µM; H9c2 cells, Nile Red lipid (TAG) fluorescence; cells loaded with 200 µM oleic acid;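 active = pattern-corrected inhibition of lipid staining of at least 50% with the nuclear-stain viability signal not falling by more than 50%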;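 also: 0% = DMSO wells and 100% = triacsin C control wells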
m-calpain inh = blocks pig calpain II enzyme activity; purified calpain II, fluorogenic peptide substrate, 30 min; inhibition, % at 16 µM; actives 0.37% (n = 220,000);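 active = inhibition above about 50%, limit read from the data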
aDG glyco act = alpha-DG glycosylation activation | Pro5-aDG cells, alpha-DG glycosylation AlphaScreen (IIH6); 0% Pro5, 100% B10-LARGE cell signal | activation, % at 10 µM | actives 0.22% (n = 360,000) | AID 624168;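 active = activation of at least 8% versus controls, or a plate z-score of at least 8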;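 also: Pro5 are CHO cells carrying HIG-tagged alpha-DG that lacks glycosylation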
beta cell repl = induces beta-cell replication in MIN6 cells; MIN6 cells proliferation, ATPlite luminescence, 48 h; cells starved in 0.2% serum; 100% = growth in 10% serum; proliferation, % at 10 µM; actives 0.29% (n = 330,000);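 active = compounds whose signal lies at least 3.5 SD above the mean of all wells on their plate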;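 also: 0% = DMSO-treated cells in low-serum medium and 100% = 10% serum control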
FAS TE block = FAS thioesterase (human) inhibition; P49327; recombinant FAS-TE, OMFH fluorogenic substrate, fluorescence endpoint; inhibition, % at 15 µM; actives 0.67% (n = 360,000);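 active = compounds whose normalised, plate-corrected inhibition of enzyme fluorescence in the single-dose primary screen is 50% or more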;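 also: 0% = DMSO with enzyme and 100% = substrate without enzyme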
Starred values were filed as active, the others as inactive; i = inactive; / = no result shown.

SMILES	H9c2 protect	TAG inh	m-calpain inh	aDG glyco act	beta cell repl	FAS TE block
O=C(CCN1CCN(c2ccccc2)CC1)N/N=C/c1ccccc1O	55.1*	-5.0	-277.3	1.2	-5.9	-3.7
Cn1c(CC(O)c2nc3ccccc3n2C)nc2ccccc21 (centres undefined)	-0.2	7.6	/	0.0	/	-5.6
CCC(=O)Nc1ccc(N2CCN(C(=O)c3cccs3)CC2)cc1	-7.5	-21.4	4.8	0.3	-3.3	-10.5
O=C(NCCN1C(=O)S/C(=C\c2ccc(Cl)c(Cl)c2)C1=O)c1cnccn1	-0.4	/	-19.0	0.2	-2.0	2.9
COC(=O)c1[nH]c2cc(OC)c(OC)cc2c1/C=N/Nc1ccccc1	75.2*	/	/	-0.3	-5.9	8.6
O=C(CCSc1nc2ccccc2s1)N/N=C/c1c(O)ccc2ccccc12	53.9*	/	-4.6	0.5	-5.1	16.1
CC(c1nccs1)N(C)c1nc2nonc2nc1NC1CC1 (centres undefined)	5.6	25.1	20.4	-0.1	-2.8	2.0
CC(C)OCCCN(C)C1CCN(S(=O)(=O)c2csc(C(N)=O)c2)CC1	1.5	/	/	-0.2	1.2	-6.8
O=c1c(Cl)c(Cl)cnn1-c1ccccc1	-28.4	72.0*	-5.7	-0.1	/	3.2
COc1ccc(N=C2S/C(=C\c3ccc(N4CCOCC4)o3)C(=O)N2CCc2c[nH]c3ccccc23)cc1	-15.7	/	-21.3	-0.7	-4.5	-38.0
Cc1c(OCc2ccc([N+](=O)[O-])cc2)ccc2c3c(c(=O)oc12)CCC3	-1.5	/	-8.7	0.3	0.0*	-0.4
Cc1ccc(NC(=O)Nc2ccccc2F)cc1S(=O)(=O)N1CCOCC1	-2.7	14.3	/	-0.3	-3.6	1.2
CCOc1ccc(S(=O)(=O)N(C)CCO)cc1-c1nc2c(C(C)(C)C)nn(C)c2c(=O)[nH]1	56.4*	/	-9.1	-0.5	0.2	4.2
COc1ccc(O)c(C(=O)c2cnc3nc4ccccc4n3c2)c1	60.6*	/	-69.8	0.1	/	-16.8
O=C(CNC(=O)c1ccccc1F)OC(C(=O)Nc1cc(C(F)(F)F)ccc1Cl)c1ccccc1 (centres undefined)	-9.4	/	61.2*	-0.1	-3.3	27.4
O=C(CCc1nc2ccccc2c(=O)[nH]1)N1CCN(S(=O)(=O)c2cccc(F)c2)CC1	52.2*	12.7	/	-0.2	-1.6	-3.1
c1ccc(CCNc2ccnc3cc4ccccc4cc23)cc1	-36.3	103.7*	i	-0.1	/	-6.1
CCc1nc2ccc(C(=O)NCCC(C)C)cn2c1N(CC)CCOC	3.1	-4.0	/	-0.1	/	-8.6
Cc1ccc(C(=O)Nc2ccnc(-c3cccnc3)n2)cc1	19.6	-16.0	-0.4	-0.2	1.4	-2.6
CCCCNC(=O)c1nc(-c2cc3ccccc3[nH]2)oc1-c1cccc(C(F)(F)F)c1	/	/	/	0.6	/	/
Cc1occc1-c1nnc(SCC(=O)Nc2ccccc2-c2ccccc2)n1C	-2.5	10.2	-28.1	0.2	-1.6	0.2
Cc1cc(NC(=O)COC(=O)C2=NN(c3ccccc3)C(=O)CC2)c([N+](=O)[O-])cc1C	1.5	14.8	/	0.0	-0.9	4.5
O=C(Nc1ccc(S(=O)(=O)Nc2ccccc2)cc1)c1ccc(CN2CCOCC2)cc1	-15.4	-5.7	-3.2	1.2	-2.6	0.7
CCOC(=O)c1c(S(=O)(=O)NCC(=O)Nc2cccc(F)c2)c(C)n(C)c1C	-4.1	/	/	-0.2	2.9	-5.9
COc1ccc(OC)c(S(=O)(=O)Nc2ccc(O)c3ccccc23)c1	-39.1	/	-25.6	3.2*	-6.0	-1.4
CCC(CC)C(=O)Nc1cc(C)c2c(=O)oc3ccccc3c2n1	71.2*	2.0	-9.9	0.0	-2.1	13.9
COc1cccc(CN(C)CC(=O)Nc2cccc(S(N)(=O)=O)c2)c1OC	-5.0	-0.8	27.5	0.1	-1.6	-9.8
O=C(CCc1nc2ccccc2c(=O)[nH]1)Nc1ccc(N2CCCCC2)cc1	50.0*	-18.4	1.4	-0.2	0.4	-3.4
OCC(O)/C=N/Nc1nc(Nc2ccccc2)nc(Nc2ccccc2)n1 (centres undefined)	38.5	/	/	-0.2	-4.7	0.9
CCOC(=O)C1CCCN(C(=O)CCC(=O)Nc2ccc3nc(N4CCOCC4)cc(C)c3c2)C1 (centres undefined)	59.0*	-8.0	-403.3	-0.3	-2.3	-6.9
